Records with an inconclusive call do not appear. Where a structure was tested more than once in an assay, its records may differ in their call. The source made the active and inactive calls. Unless noted, calls come from the whole dose curve.

Assay [1] in a line: qHTS assay to identify small molecule antagonists of the peroxisome proliferator-activated receptor delta (PPARd) signaling pathway - cell viability counter screen (AID 743213; active = well fitted curve in the direction sought with a large enough effect in the repeat runs; an effect the other way counts as inactive or inconclusive; note: nearly all actives have a fitted effect of over 50% in size). The gist of the method:
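Same-well viability: cells pre-incubated 5 h, dosed with compound plus 300 nM L165041, kept 17 h at 37 C, FRET substrate 2 h RT, then CellTiter-Glo 30 min RT and luminescence.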

Assay [2] concerns the target Peroxisome proliferator-activated receptor delta (Homo sapiens) (UniProt Q03181). Briefly: qHTS assay to identify small molecule antagonists of the peroxisome proliferator-activated receptor delta (PPARd) signaling pathway (AID 743215; active = well fitted inhibition curve with a large enough effect in the signal ratio in the repeat runs, not every such curve was filed as active; the % refers to the signal ratio;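 note: cells stimulated with agonist L165041 at 300 nM final during compound exposure; series mostly up to about 62 µM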). The gist of the method: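 Fluorescence from cleaved LiveBLAzer B/G FRET substrate (2 h, room temperature) reports PPARd-driven beta-lactamase in HEK293H UAS-bla cells. Cells had been treated 17 h at 37 C with compound plus 300 nM final L165041.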

The nature of assay [3]: qHTS assay to identify small molecule agonists of the farnesoid-X-receptor (FXR) signaling pathway - cell viability counter screen (AID 743218; active = well fitted curve in the direction sought with a large enough effect in the repeat runs; an effect the other way counts as inactive or inconclusive; note: nearly all actives have a fitted effect of over 45% in size). The gist of the method:
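Readout: CellTiter-Glo luminescence, 30 min RT, multiplexed after the FXR-bla FRET reading. HEK 293T FXR-UAS-bla cells received compound 5 h post-plating and were incubated 16 h at 37 C.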

A short description of assay [4]: qHTS assay to identify small molecule antagonists of the farnesoid-X-receptor (FXR) signaling pathway - cell viability counter screen (AID 743221; active = well fitted cell-killing curve with a large enough effect in the repeat runs, not every such curve was filed as active; note: nearly all actives have a fitted effect of over 50% in size). The gist of the method:
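Cytotoxicity counter screen run in the FXR-bla reporter wells: HEK 293T cells exposed to compound with 50 uM (final) chenodeoxycholic acid for 16 h, 37 C, then viability measured by CellTiter-Glo luminescence after 30 min, room temperature.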

For assay [5], the target named is Vitamin D3 receptor (Homo sapiens) (UniProt P11473). In words: qHTS assay to identify small molecule agonists of the vitamin D receptor (VDR) signaling pathway (AID 743222). The gist of the method: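 Following 4 h attachment at 37C, VDR-bla cells (2,000 per well) received DMSO-dissolved compounds or controls. After 16 h incubation, LiveBLAzer B/G FRET substrate was added and fluorescence read 2 h later at room temperature.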

Assay [6] has the same target. Briefly: qHTS assay to identify small molecule antagonists of the vitamin D receptor (VDR) signaling pathway (AID 743223; active = well fitted inhibition curve with a large enough effect in the signal ratio in the repeat runs, not every such curve was filed as active; the % refers to the signal ratio). The gist of the method:
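Antagonist mode: compound added to VDR-bla cells alongside agonist 1alpha,25-dihydroxyvitamin D3 (3 nM final), incubation 16 h at 37C. Read-out is LiveBLAzer FRET fluorescence, 2 h at room temperature.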

A short description of assay [7]: qHTS assay to identify small molecule agonists of the vitamin D receptor (VDR) signaling pathway - cell viability counter screen (AID 743224; active = well fitted curve in the direction sought with a large enough effect in the repeat runs; an effect the other way counts as inactive or inconclusive; note: series mostly up to about 63 µM; nearly all actives have a fitted effect of over 50% in size). The gist of the method: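 In parallel with the bla FRET readout, cytotoxicity toward VDR-bla cells after 16 h compound exposure was assessed by CellTiter-Glo, with luminescence recorded after a 30 min room-temperature incubation.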

A short description of assay [8]: qHTS assay to identify small molecule antagonists of the vitamin D receptor (VDR) signaling pathway - cell viability counter screen (AID 743225; active = well fitted curve in the direction sought with a large enough effect in the repeat runs; an effect the other way counts as inactive or inconclusive; note: nearly all actives have a fitted effect of over 50% in size). The gist of the method:
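Cytotoxicity counter screen read by CellTiter-Glo luminescence (30 min, room temperature) in the same wells as the VDR-bla antagonist readout. HEK 293T VDR-UAS-bla cells had 16 h at 37C with compound and 3 nM (final) 1-alpha,25-dihydroxyvitamin D3, then 2 h with FRET substrate.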

Assay [9] is described as follows: qHTS assay to identify small molecule agonists of the NFkB signaling pathway (AID 1159509; active = well fitted curve in the direction sought with a large enough effect in the signal ratio in the repeat runs, not every such curve was filed as active; the % refers to the signal ratio; note: series mostly up to about 61 µM). The gist of the method: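 Beta-lactamase reporter assay run in quantitative high-throughput format on an NF-kB-responsive ME-180 line, with 5 hr compound treatment and a FRET-based blue/green fluorescence readout.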
Assay [10] is described as follows: qHTS assay to identify small molecule agonists of the NFkB signaling pathway - cell viability counter screen (AID 1159515). Note: series mostly up to about 61 µM; nearly all actives have a fitted effect of over 55% in size. The gist of the method: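 Plate 2,000 NFkB-bla ME-180 cells/well; incubate overnight. Add compounds, 5 hr at 37 C. Add FRET substrate, 1.5 hr RT. Add CellTiter-Glo, 30 min RT; read luminescence.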
Assay [11] is described as follows: qHTS assay to identify small molecule agonists of the endoplasmic reticulum stress response signaling pathway (AID 1159516; active = well fitted activation curve with a large enough effect in the signal ratio in the repeat runs, not every such curve was filed as active; the % refers to the signal ratio). The gist of the method: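 Beta-lactamase expression from the ER stress response element in HeLa reporter cells is quantified with the LiveBLAzer B/G FRET substrate, read at 405 nm excitation after 2 hr at room temperature, following 5 hr compound treatment at 37 C.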

Assay [12] can be described thus: qHTS assay to identify small molecule agonists of the endoplasmic reticulum stress response signaling pathway - cell viability counter screen (AID 1159517). The gist of the method:
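Steps: seed 1,500 ESRE-bla HeLa cells per well; incubate overnight at 37 C, 5% CO2; add compounds in DMSO for 5 hr; run FRET substrate 2 hr RT; add CellTiter-Glo, wait 30 min, read luminescence.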

Assay [13] is described as follows: qHTS assay to identify small molecule antagonists of the retinoid-related orphan receptor gamma (ROR-gamma) signaling pathway - cell viability counter screen (AID 1159520; active = well fitted curve in the direction sought with a large enough effect in the repeat runs; an effect the other way counts as inactive or inconclusive; note: nearly all actives have a fitted effect of over 50% in size). The gist of the method:
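Tet-on ROR gamma CHO cells were given compounds for 2 hr, then doxycycline hyclate at 1 uM final, and incubated 16 hr at 37 C. Viability was measured as ATP content by CellTiter-Glo luminescence.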

In assay [14] the target is Nuclear receptor ROR-gamma (Homo sapiens) (UniProt P51449). Briefly: qHTS assay to identify small molecule antagonists of the retinoid-related orphan receptor gamma (ROR-gamma) signaling pathway (AID 1159521; active = well fitted curve in the direction sought with a large enough effect in the repeat runs; an effect the other way counts as inactive or inconclusive). The gist of the method: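 Antagonist read-out: drop in luminescence (ONE-Glo) from an RORE-LUC reporter in CHO cells with doxycycline-inducible ROR-gamma; 2 hr compound pretreatment, 1 uM doxycycline, 16 hr incubation at 37 C.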

Assay [15] can be described thus: qHTS assay to identify small molecule agonists of the AP-1 signaling pathway - cell viability counter screen (AID 1159525). Note: nearly all actives have a fitted effect of over 55% in size. The gist of the method:
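Same-well cytotoxicity counter screen of the Tox21 10K library in ME-180 cells. The readout is ATP-dependent luminescence after 5 h compound treatment. Data are normalised to DMSO and tetra n-octyl ammonium bromide controls.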

Assay [16] in a line: qHTS assay to identify small molecule agonists of the AP-1 signaling pathway (AID 1159526).
Assay [17] concerns the target Bile acid receptor (Homo sapiens) (UniProt Q96RI1). Briefly: qHTS assay to identify small molecule antagonists of the farnesoid-X-receptor (FXR) signaling pathway (AID 743217; active = well fitted inhibition curve with a large enough effect in the signal ratio in the repeat runs, not every such curve was filed as active; the % refers to the signal ratio). The gist of the method:
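FRET fluorescence after 2 h room-temperature LiveBLAzer loading gives the readout. Prior step: FXR-bla HEK 293T cells, seeded and incubated 5 h, received test compounds plus 50 uM final CDCA for 16 h at 37 °C.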

The target is the same in assay [18]. Briefly: qHTS assay to identify small molecule agonists of the farnesoid-X-receptor (FXR) signaling pathway (AID 743220; active = well fitted activation curve with a large enough effect in the signal ratio in the repeat runs, not every such curve was filed as active; the % refers to the signal ratio). The gist of the method: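 FXR-UAS-bla HEK 293T cells carrying a UAS-driven beta-lactamase reporter were plated for 5 h at 37C/5% CO2, then exposed to DMSO-dissolved Tox21 10K compounds for 16 h at 37C. A LiveBLAzer B/G FRET substrate was loaded for 2 h at room temperature before fluorescence reading.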

In assay [19] the target is Retinoic acid receptor RXR-alpha (Homo sapiens) (UniProt P19793). Briefly: qHTS assay to identify small molecule agonists of the RXR signaling pathway (AID 1159527). Note: nearly all actives have a fitted effect of over 35% in size. Note: potency is the fitted concentration of half-maximal effect. The gist of the method:
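Agonist-mode beta-lactamase reporter assay: HEK 293T RXR-alpha-UAS-bla cells treated 16 hr at 37 C with compounds, 9-cis retinoic acid as positive control. LiveBLAzer FRET substrate, 405 nm excitation, 460/530 nm emission.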

Chain of Retinoic acid receptor RXR-alpha (Homo sapiens) (P19793 whole entry, looked up): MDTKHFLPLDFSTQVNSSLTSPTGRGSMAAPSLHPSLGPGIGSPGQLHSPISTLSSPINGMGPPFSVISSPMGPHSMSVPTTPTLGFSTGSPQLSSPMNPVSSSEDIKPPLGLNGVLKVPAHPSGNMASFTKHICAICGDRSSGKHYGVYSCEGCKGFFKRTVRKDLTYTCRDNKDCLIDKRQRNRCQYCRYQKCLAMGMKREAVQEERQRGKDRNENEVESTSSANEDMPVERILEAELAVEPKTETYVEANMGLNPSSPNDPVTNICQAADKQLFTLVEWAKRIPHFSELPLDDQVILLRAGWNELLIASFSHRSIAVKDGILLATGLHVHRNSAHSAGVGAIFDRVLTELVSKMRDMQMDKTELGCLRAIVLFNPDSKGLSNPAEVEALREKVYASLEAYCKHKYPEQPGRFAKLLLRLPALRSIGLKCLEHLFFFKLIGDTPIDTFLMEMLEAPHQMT
Chain of Bile acid receptor (Homo sapiens) (Q96RI1 whole entry, looked up): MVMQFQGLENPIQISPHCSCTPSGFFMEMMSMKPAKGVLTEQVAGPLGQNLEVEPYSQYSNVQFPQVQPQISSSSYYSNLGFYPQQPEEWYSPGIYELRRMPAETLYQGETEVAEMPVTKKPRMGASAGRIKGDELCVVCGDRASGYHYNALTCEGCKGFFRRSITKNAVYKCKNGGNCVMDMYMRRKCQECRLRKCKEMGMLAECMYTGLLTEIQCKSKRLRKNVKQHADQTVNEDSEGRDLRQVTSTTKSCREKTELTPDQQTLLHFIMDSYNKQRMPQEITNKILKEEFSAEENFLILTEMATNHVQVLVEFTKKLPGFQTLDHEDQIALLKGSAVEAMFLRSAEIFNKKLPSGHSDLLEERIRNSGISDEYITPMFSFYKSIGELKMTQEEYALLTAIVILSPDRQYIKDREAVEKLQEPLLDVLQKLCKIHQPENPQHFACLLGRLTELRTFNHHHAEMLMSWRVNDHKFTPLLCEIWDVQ
Chain of Vitamin D3 receptor (Homo sapiens) (P11473 whole entry, looked up): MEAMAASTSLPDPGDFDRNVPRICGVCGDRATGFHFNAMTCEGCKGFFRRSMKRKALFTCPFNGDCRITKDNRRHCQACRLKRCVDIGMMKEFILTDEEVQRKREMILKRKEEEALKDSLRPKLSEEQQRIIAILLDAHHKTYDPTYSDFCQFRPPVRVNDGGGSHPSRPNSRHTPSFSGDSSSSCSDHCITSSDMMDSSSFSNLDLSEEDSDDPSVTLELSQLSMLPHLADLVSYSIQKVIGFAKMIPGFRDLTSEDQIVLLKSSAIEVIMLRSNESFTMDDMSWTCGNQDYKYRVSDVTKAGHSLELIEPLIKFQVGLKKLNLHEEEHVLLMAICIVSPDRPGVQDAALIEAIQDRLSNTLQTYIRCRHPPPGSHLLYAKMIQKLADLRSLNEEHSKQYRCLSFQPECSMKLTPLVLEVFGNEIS
Chain of Peroxisome proliferator-activated receptor delta (Homo sapiens) (Q03181 whole entry, looked up): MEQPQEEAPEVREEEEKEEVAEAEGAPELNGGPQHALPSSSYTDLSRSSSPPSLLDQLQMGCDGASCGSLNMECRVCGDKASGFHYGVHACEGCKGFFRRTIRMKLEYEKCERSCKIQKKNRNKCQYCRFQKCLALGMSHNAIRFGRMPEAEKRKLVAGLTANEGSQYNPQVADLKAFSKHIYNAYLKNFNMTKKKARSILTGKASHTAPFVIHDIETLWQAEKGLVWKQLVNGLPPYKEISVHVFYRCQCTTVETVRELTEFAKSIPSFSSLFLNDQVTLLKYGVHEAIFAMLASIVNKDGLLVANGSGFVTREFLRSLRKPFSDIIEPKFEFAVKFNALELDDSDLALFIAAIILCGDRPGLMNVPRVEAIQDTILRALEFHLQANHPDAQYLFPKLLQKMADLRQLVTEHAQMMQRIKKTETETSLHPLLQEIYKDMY

As to `O=C(C1CCCCC1)N1CC(=O)N2CCc3ccccc3C2C1` (centres undefined), the result in assay [1], in [2], in [3], in [4], in assay [5] and in [6] was inactive. Further, the molecule was called inactive in [7], in assay [8], in assay [9], in assay [10], in assay [11] and in assay [12]. Also, the Potency result in assay [13], in assay [14], in [15] and in [16] was “inactive” in each case.
Turning to `O=C(c1ccccc1)c1ccccc1`, the result in assay [1], in [3], in [18], in assay [4], in assay [5] and in [6] was inactive. Also, the molecule was classed as inactive in assay [7], in assay [8], in [9], in assay [10], in assay [11] and in assay [12]. In addition, the Potency entry in assay [17], in assay [13], in [15], in assay [16] and in [19] was “inactive” in each case.
For `O=C(O)c1cccc([N+](=O)[O-])c1`, the molecule was classed as inactive in [1], in [3], in assay [4], in assay [7], in assay [8] and in [9]. In addition, the result in assay [10], in [11] and in assay [12] was inactive. The Potency entry in [13], in assay [14], in assay [15], in assay [16] and in [19] was “inactive” each time.
In the case of `CNC[C@H](O)c1cccc(O)c1`, the result in [1], in [3], in [4], in [5], in assay [6] and in [7] was inactive. Also, the call in assay [8], in assay [9], in assay [10], in [11] and in assay [12] was inactive. Further, the Potency result in [13], in [15], in [16] and in assay [19] was “inactive” throughout.
With `Cc1noc(NS(=O)(=O)c2ccc(N)cc2)c1C`, the outcome in assay [1], in assay [3], in [18], in [4], in assay [9] and in assay [10] was inactive. Besides, the result in assay [11] and in assay [12] was inactive. Further, the Potency result in [17], in [13], in [15], in [16] and in assay [19] was “inactive” throughout.
For the molecule `CCCC(CCC)C(=O)O`, the outcome in assay [1], in assay [3], in [4], in assay [5], in [6] and in assay [7] was inactive. Also, the call in assay [8], in assay [9], in assay [10], in assay [11] and in assay [12] was inactive. The Potency result in assay [13], in assay [15] and in assay [16] was “inactive” in each case.
In the case of `Cn1c(=O)c2[nH]cnc2n(C)c1=O`, the outcome in [1], in assay [3], in assay [18], in assay [4], in assay [7] and in [8] was inactive. Moreover, the call in assay [9], in assay [10], in assay [11] and in assay [12] was inactive. Further, the Potency result in assay [17], in assay [13], in assay [15] and in assay [16] was “inactive” throughout. Moreover, the Potency in assay [19] is 13.8 µM (active) and inactive.
For `O=C(O)/C=C\C(=O)O`, the outcome in assay [1], in assay [3], in assay [4], in assay [5], in assay [6] and in [7] was inactive. The molecule was classed as inactive in [8], in assay [9], in assay [10], in assay [11] and in [12]. Besides, the Potency result in assay [13], in [14], in assay [15], in assay [16] and in [19] was “inactive” each time.
For the molecule `C/C=C/c1ccc(OC)cc1`, the result in [1], in [3], in assay [4], in assay [7], in assay [8] and in [9] was inactive. The molecule was classed as inactive in assay [10], in [11] and in assay [12]. The Potency entry in assay [13], in assay [14], in assay [15], in assay [16] and in assay [19] was “inactive” throughout.

Values taken from PubChem BioAssay (Tox21).
